This passage reports Inhibition results from ChEMBL document CHEMBL1157539, “Thousands of chemical starting points for antimalarial lead identification” (Nature, 2010).

Holding throughout (type): functional
For assay [1], the system named is Plasmodium falciparum. Description: GSK_TCMDC: Inhibition of Plasmodium falciparum 3D7 in whole red blood cells, using parasite LDH activity as an index of growth. Test compounds present at 2uM.
Assay [2] deals with Plasmodium falciparum. Description: GSK_TCMDC: Inhibition of Plasmodium falciparum Dd2 in whole red blood cells, using parasite LDH activity as an index of growth. Test compounds present at 2uM.
For assay [3], the system named is HepG2. Description: GSK_TCMDC: Percent inhibition of human HepG2 cell line. Test compounds present at 10uM.

On to `Fc1ccc2[nH]c(-c3ccc(-c4ccc(CNCCN5CCNCC5)cc4)s3)nc2c1.O=C(O)C(F)(F)F`, for which the Inhibition (as a rule, the change of the read-out against control, counted positive when it falls) in assay [1] is recorded as 96%; in assay [2] it was 2%; in assay [3] it was 24%.

Take `Cc1nc(C)c(-c2ccc(Oc3ccc(OC(F)(F)F)cc3)cc2)c(O)c1I`: the figures for the Inhibition in assay [1], in assay [2] and in assay [3] were 95%, 96% and 3%, respectively.

For `CCn1c(-c2nonc2N)nc2c(-c3cccc(NC(=O)Nc4cccc(Cl)c4)c3)ncc(OCCCN)c21.O=C(O)C(F)(F)F`, the Inhibition is 91% in assay [1], 78% in assay [2] and 9% in assay [3].

Take `O=C(C=Cc1ccc(Br)cc1)N1CCC(CCN2CCC(c3c[nH]c4ccccc34)CC2)CC1`: the values for the Inhibition in assay [1], in assay [2] and in assay [3] were 98%, 24% and 47%, respectively.

Consider `CCCCCC(C)C(C)c1cc(O)c2c(c1)OC(C)(C)CC2(O)c1ccccn1` (configuration not stated), for which the Inhibition in assay [1] is on record as 98%; in assay [2], 3%; in assay [3], 0%.

`COc1ccccc1Oc1c(N(C)S(=O)(=O)c2ccc(C(C)C)cc2)nc(C(F)(F)F)nc1N(C)S(=O)(=O)c1ccc(C(C)C)cc1`: the Inhibition came to 94% in assay [1], 98% in assay [2] and 4% in assay [3].

For `N#Cc1ccc(CN2CCCN(c3ccc(NC(=O)c4ccc(F)cc4)cc3)CC2)cc1.O=C(O)C(F)(F)F`, the Inhibition in assay [1] worked out at 90%; in assay [2], 61%; in assay [3], 12%.

As to `O=C(O)C(F)(F)F.O=C1CCCN1CCCNCc1ccc(-c2ccc(-c3nc4cc(C(F)(F)F)ccc4[nH]3)cc2)cc1`, the values for the Inhibition in assay [1], in assay [2] and in assay [3] were 100%, 98% and 10%, respectively.

As for `O=c1cc(NCCCNCc2cccc(I)c2)[nH]c2ccccc12`, the Inhibition came out at 90% in assay [1], 9% in assay [2] and 10% in assay [3].

As for `C=CCOC(=O)N1CCC(CNCc2cccc(-c3cccc(-c4nc5cc(F)ccc5[nH]4)c3)c2)C1.O=C(O)C(F)(F)F` (configuration not stated), the Inhibition is 100% in assay [1], 49% in assay [2] and 20% in assay [3].

In the case of `O=C(/C=C/c1ccc(Cl)c(Cl)c1)NCCCCCN1CCC(NC(=O)Nc2ccccc2Cl)CC1`, the Inhibition in assay [1] is 100%; in assay [2], 23%; in assay [3], 56%.

Regarding `COc1ccc(CN(C)CC(O)COc2ccc(NC(=O)c3cccc4c(=O)c5cccc(OC)c5[nH]c34)cc2)cc1OC` (configuration not stated), the Inhibition in assay [1] amounted to 93%; in assay [2], 65%; in assay [3], 72%.

Regarding `COc1ccc(CCNCCCCCCNCCCc2ccc(Cl)cc2)cc1OC.Cl`, the Inhibition in assay [1] is recorded as 96%; in assay [2], 2%; in assay [3], 36%.

For `Br.Fc1ccc(C2N=C(SCCSC3=NC(c4ccc(F)cc4)C(c4ccc(F)cc4)N3)NC2c2ccc(F)cc2)cc1` (configuration not stated), the Inhibition in assay [1] was 99%; in assay [2], 69%; in assay [3], 18%.

With `O=C(C=Cc1ccc(Cl)c(Cl)c1)NCCCCCN1CCC(c2n[nH]c3ccccc23)CC1`, the Inhibition in assay [1] was found to be 99%; in assay [2], 29%; in assay [3] it was 32%.

Turning to `COc1ccc(NC(=O)CSc2nc(-c3ccccc3Cl)ns2)cc1`, the Inhibition was determined as 96% in assay [1], 75% in assay [2] and 11% in assay [3].

Turning to `O=C(Nc1ccc(Cn2nc(Cl)c(N3CCNCC3)cc2=O)cc1)Nc1ccc(-c2ccccc2)cc1.O=C(O)C(F)(F)F`, the Inhibition in assay [1] is on record as 97%; in assay [2] it was 49%; in assay [3], 99%.

Turning to `Cc1cccn2c(=O)c3cc(C(=O)NC4CCCCC4)c(=N)n(CCCn4ccnc4)c3nc12`, the Inhibition was found to be 100% in assay [1], 8% in assay [2] and 1% in assay [3].

As to `CCc1cn2c3c(cc(C(=O)N[C@@H](Cc4cc(F)cc(F)c4)[C@H](O)CNC4CC4)cc13)N(C)S(=O)(=O)CC2.O=CO`, the Inhibition was 100% in assay [1], 99% in assay [2] and 3% in assay [3].

For `COc1ccc2nc3cc(Cl)ccc3c(N)c2c1.Cl`, the Inhibition in assay [1], in assay [2] and in assay [3] was 100% each time.

As for `N/C(=N\c1cccc(Cc2ccccc2)n1)NCc1ccccc1`, the Inhibition was determined as 85% in assay [1], 52% in assay [2] and 57% in assay [3].

For the compound `CCCCOc1ccc(N2C(N)=NC(N)=NC2(C)C)cc1.Cl`, the Inhibition in assay [1] is 97%; in assay [2], 3%; in assay [3], 16%.

As for `O=C(NC1CC1)c1cnc(N2CCC(COc3cccc(F)c3)CC2)c(Cl)c1`, the results for the Inhibition in assay [1], in assay [2] and in assay [3] were 89%, 87% and 1%, respectively.

In the case of `Cc1cc(O)c(CN2CCN(Cc3cccs3)CC2)cc1C(C)C`, the Inhibition in assay [1] was 98%; in assay [2], 97%; in assay [3], 7%.

In the case of `CC(C)(CNCc1ccc(Cl)c(Cl)c1)c1nc(-c2ccc(Cl)c(O)c2)c(-c2ccncc2)[nH]1.Cl`, the Inhibition amounted to 100% in assay [1], 97% in assay [2] and 43% in assay [3].

As to `Cc1ccccc1C1CCN(C2CCC(NC(=O)c3ccc(-c4ccccc4)s3)CC2)CC1` (configuration not stated), the Inhibition in assay [1] is on record as 100%; in assay [2], 84%; in assay [3], 26%.

For the compound `Nc1nccc2ccc(-c3ccc(Oc4ccccc4)cc3)cc12.O=C(O)C(F)(F)F`, the Inhibition was 98% in assay [1], 80% in assay [2] and 36% in assay [3].

Take `Cc1cc(NC(=O)c2cccs2)ccc1OC1CCN(Cc2ccc(C#N)cc2)C1.O=C(O)C(F)(F)F` (configuration not stated): the Inhibition is reported as 82% in assay [1], 61% in assay [2] and 13% in assay [3].

As to `CC(C)c1ccc2[nH]c(C(=O)NC3CCC(N4CCCc5ccc(C#N)cc5C4)CC3)cc2c1` (configuration not stated), the results for the Inhibition in assay [1], in assay [2] and in assay [3] were 91%, 27% and 48%, respectively.
